The source of these data is PubChem BioAssay (NCATS).

Records with an inconclusive call do not appear. Values without a mark were called inactive. Activity calls are given as the source filed them. Unless noted, calls follow the shape of the full dose curve.
Potency is read from the fitted curve at half-maximal effect.

A short description of the first test: Cell Viability - BJ (AID 421).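 Also: cells exposed to compound for 40 hours at 37 °C before readout.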 As to conditions: BJ fibroblast viability, qHTS. An outline of the steps:
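Quantitative HTS: ATP depletion in BJ cells after 40 hr compound exposure in complete culture medium, detected with CellTiter-Glo; AC50 from standard Hill fits.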
As to `ClC1=C(Cl)C2(Cl)C3C4CC(C5OC45)C3C1(Cl)C2(Cl)Cl` (stereo not given), the Potency was greater than 92 µM.
Consider `ClC1=C(Cl)C2(Cl)C3C4C=CC(C4)C3C1(Cl)C2(Cl)Cl` (stereo not given), for which the Potency was greater than 92 µM.
Turning to `O=C(O)COc1ccc(Cl)cc1Cl`, the Potency was greater than 92 µM.
As for `COC(=O)NC(=S)Nc1ccccc1NC(=S)NC(=O)OC`, the Potency is greater than 92 µM.
Turning to `COP(=S)(OC)Oc1ccc([N+](=O)[O-])cc1`, the Potency is greater than 92 µM.
The same measure, in the same setting: the result for `O=S1OCC2C(CO1)C1(Cl)C(Cl)=C(Cl)C2(Cl)C1(Cl)Cl` (stereo not given) reads greater than 92 µM; that for `C=CCc1ccc(OC)cc1`, greater than 92 µM; that for `CNC(=O)O/N=C/C(C)(C)SC`, greater than 92 µM.
Regarding `c1ccc(N=Nc2ccccc2)cc1`, the Potency is greater than 92 µM.

A short description of the next test: Cell Viability - Jurkat (AID 426;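 active = dose-dependent loss of cell ATP signal giving a full or clear fitted curve, ranked by lower potency value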). As to conditions: qHTS. The procedure, abridged: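 Jurkat (clone E6-1, human T-cell leukemia) cells, 5000/well in complete medium, were exposed to compound for 40 hr at 37 °C. Viability was read as intracellular ATP by CellTiter-Glo luminescence; AC50 came from Hill fits of concentration-response data.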
As for `CCNc1nc(Cl)nc(NC(C)C)n1`, the Potency is greater than 92 µM.
On the same count and under the same terms, the result for `CCOCN(C(=O)CCl)c1c(C)cccc1CC` reads 32 µM (active); that for `ClC(Cl)=C(c1ccc(Cl)cc1)c1ccc(Cl)cc1`, greater than 92 µM; that for `O=C(O)COc1ccc(Cl)cc1Cl`, greater than 92 µM.
With `C/C=C/c1ccc2c(c1)OCO2`, the Potency was greater than 92 µM.
Still for that read-out and setting: in the case of `COP(=S)(OC)Oc1ccc([N+](=O)[O-])cc1` it was greater than 92 µM.
Same read-out and setting: the result for `C=CCc1ccc(OC)cc1` reads greater than 92 µM; that for `CNC(=O)O/N=C/C(C)(C)SC`, greater than 92 µM; that for `c1ccc(N=Nc2ccccc2)cc1`, 47.9 µM (active).
The same measure, in the same setting: the result for `CCc1cccc(CC)c1N(COC)C(=O)CCl` reads 54 µM (active).

A short description of a further test: Cell Viability - Hek293 (AID 427;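 active = compounds whose dose-response curve shows a full or clear partial loss of cell viability, called from curve shape rather than a numeric limit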;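 also: cells exposed to compound for 40 hours at 37 °C before reading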). The settings on record: qHTS. The procedure, abridged:
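AC50 values derive from Hill-modelled concentration-response of ATP-based luminescence, normalized between DMSO-only and 100 uM tamoxifen controls. Cells were exposed in complete culture medium for 40 hr at 37 °C before detection.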
Consider `CCNc1nc(Cl)nc(NC(C)C)n1`, for which the Potency was greater than 92 µM.
Same read-out and setting: the result for `ClC1=C(Cl)C2(Cl)C3C4CC(C5OC45)C3C1(Cl)C2(Cl)Cl` (stereo not given) reads greater than 92 µM; that for `ClC(Cl)=C(c1ccc(Cl)cc1)c1ccc(Cl)cc1`, greater than 92 µM; that for `O=C(O)COc1ccc(Cl)cc1Cl`, greater than 92 µM.
On to `COC(=O)NC(=S)Nc1ccccc1NC(=S)NC(=O)OC`, for which the Potency was greater than 92 µM.
Regarding `C/C=C/c1ccc2c(c1)OCO2`, the Potency was greater than 92 µM.
For `COP(=S)(OC)Oc1ccc([N+](=O)[O-])cc1`, the Potency is greater than 92 µM.
Still for that read-out and setting: in the case of `C=CCc1ccc(OC)cc1` it was greater than 92 µM; in that of `CNC(=O)O/N=C/C(C)(C)SC`, greater than 92 µM; in that of `c1ccc(N=Nc2ccccc2)cc1`, greater than 92 µM.

A short description of a further test: Cell Viability - HepG2 (AID 433).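 Also: potency for ATP loss meaning cytotoxicity.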 As to conditions: qHTS. The procedure, abridged: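 Cytotoxicity is scored as loss of intracellular ATP in HepG2 cells exposed to compounds for 40 h. Concentration-response curves, normalized to DMSO and 100 uM tamoxifen, give AC50 values.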
On the technique in general: Quantitative high-throughput screening tests each substance at several concentrations.
As to `CCNc1nc(Cl)nc(NC(C)C)n1`, the Potency was greater than 92 µM.
On to `ClC1=C(Cl)C2(Cl)C3C4CC(C5OC45)C3C1(Cl)C2(Cl)Cl` (stereo not given), for which the Potency was greater than 92 µM.
The same measure, in the same setting: in the case of `ClC(Cl)=C(c1ccc(Cl)cc1)c1ccc(Cl)cc1` it was greater than 92 µM.
For `ClC1=C(Cl)C2(Cl)C3C4C=CC(C4)C3C1(Cl)C2(Cl)Cl` (stereo not given), the Potency was greater than 92 µM.
As for `O=C(O)COc1ccc(Cl)cc1Cl`, the Potency is greater than 92 µM.
As to `COC(=O)NC(=S)Nc1ccccc1NC(=S)NC(=O)OC`, the Potency was greater than 92 µM.
Consider `C/C=C/c1ccc2c(c1)OCO2`, for which the Potency is greater than 92 µM.
Turning to `COP(=S)(OC)Oc1ccc([N+](=O)[O-])cc1`, the Potency was greater than 92 µM.
Still for that read-out and setting: the result for `O=S1OCC2C(CO1)C1(Cl)C(Cl)=C(Cl)C2(Cl)C1(Cl)Cl` (stereo not given) reads greater than 92 µM; that for `C=CCc1ccc(OC)cc1`, greater than 92 µM; that for `ClC1=C(Cl)C2(Cl)C3C(Cl)C=CC3C1(Cl)C2(Cl)Cl` (stereo not given), greater than 92 µM.
On the same count and under the same terms, in the case of `CNC(=O)O/N=C/C(C)(C)SC` it was greater than 92 µM; in that of `c1ccc(N=Nc2ccccc2)cc1`, greater than 92 µM; in that of `CCc1cccc(CC)c1N(COC)C(=O)CCl`, greater than 92 µM.

A short description of a further test: Cell Viability - MRC5 (AID 434).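 Also: potency reflects cytotoxicity seen as loss of intracellular ATP.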 As to conditions: MRC5 lung fibroblast viability, qHTS. The procedure, abridged:
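MRC5 normal human lung fibroblasts (1500/well) were treated with compounds for 40 hr at 37 °C in complete medium, and viable cells were measured as intracellular ATP by CellTiter-Glo luminescence. AC50 came from Hill fits, normalized to DMSO and 100 uM tamoxifen.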
In the case of `CCNc1nc(Cl)nc(NC(C)C)n1`, the Potency was greater than 92 µM.
In the case of `ClC1=C(Cl)C2(Cl)C3C4CC(C5OC45)C3C1(Cl)C2(Cl)Cl` (stereo not given), the Potency is greater than 92 µM.
`ClC(Cl)=C(c1ccc(Cl)cc1)c1ccc(Cl)cc1`: the Potency is greater than 92 µM.
Consider `ClC1=C(Cl)C2(Cl)C3C4C=CC(C4)C3C1(Cl)C2(Cl)Cl` (stereo not given), for which the Potency was greater than 92 µM.
The same measure, in the same setting: the result for `O=C(O)COc1ccc(Cl)cc1Cl` reads greater than 92 µM; that for `COC(=O)NC(=S)Nc1ccccc1NC(=S)NC(=O)OC`, greater than 92 µM; that for `C/C=C/c1ccc2c(c1)OCO2`, greater than 92 µM.
Still for that read-out and setting: the result for `COP(=S)(OC)Oc1ccc([N+](=O)[O-])cc1` reads greater than 92 µM; that for `O=S1OCC2C(CO1)C1(Cl)C(Cl)=C(Cl)C2(Cl)C1(Cl)Cl` (stereo not given), greater than 92 µM.
Consider `C=CCc1ccc(OC)cc1`, for which the Potency is greater than 92 µM.
Still for that read-out and setting: the result for `ClC1=C(Cl)C2(Cl)C3C(Cl)C=CC3C1(Cl)C2(Cl)Cl` (stereo not given) reads greater than 92 µM.
Same read-out and setting: in the case of `CNC(=O)O/N=C/C(C)(C)SC` it was greater than 92 µM.
Same read-out and setting: the result for `c1ccc(N=Nc2ccccc2)cc1` reads greater than 92 µM.

A short description of a further test: Cell Viability - SK-N-SH (AID 435).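 Also: compound exposure lasted 40 h at 37 °C.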 As to conditions: SK-N-SH neuroblastoma cell viability qHTS. An outline of the steps: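 Cells seeded at 1500 per well and incubated 5 hr at 37 °C. Compound added, then 40 hr at 37 °C. CellTiter-Glo added, 20 min at room temperature, luminescence read.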
As to `CCNc1nc(Cl)nc(NC(C)C)n1`, the Potency is greater than 92 µM.
The same measure, in the same setting: the result for `ClC(Cl)=C(c1ccc(Cl)cc1)c1ccc(Cl)cc1` reads greater than 92 µM; that for `ClC1=C(Cl)C2(Cl)C3C4C=CC(C4)C3C1(Cl)C2(Cl)Cl` (stereo not given), greater than 92 µM; that for `C/C=C/c1ccc2c(c1)OCO2`, greater than 92 µM.
With `COP(=S)(OC)Oc1ccc([N+](=O)[O-])cc1`, the Potency is greater than 92 µM.
With `C=CCc1ccc(OC)cc1`, the Potency is greater than 92 µM.
For `CNC(=O)O/N=C/C(C)(C)SC`, the Potency is greater than 92 µM.
Still for that read-out and setting: in the case of `c1ccc(N=Nc2ccccc2)cc1` it was greater than 92 µM; in that of `CCc1cccc(CC)c1N(COC)C(=O)CCl`, greater than 92 µM.
